The record followed here is the supplement of paper PMC10849652.

Targets with a hit are over-represented here; the source holds about 8,800 in all. About 0.5% of all pairs of compound and target were hits. Values without a mark were called inactive.

Holding throughout (experiment): log2 fold change, soluble protein after heating vs DMSO (PISA); higher = thermal stabilisation; K562 lysate, 10 uM; active = over 0.2 and 3.5 SD of the protein, either way, in both replicates (recomputed)
Compound in experiment [1]: C1=CC=C(C=C1)[C@H](COC2=CC3=C(C=C2)NC(=O)N3)NC(=O)C4=CC=CN(C4=O)CC5=CC(=C(C=C5)F)F
Summed up: (§1)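 K562 pellets were dounce-homogenised in PBS pH 7.4 with 1 mM MgCl2, and the crude extract at 1 mg/mL protein was treated with 10 μM compound for 30 min. Aliquots were heated for 3 min across 48°C-58°C, pooled, and brought to 0.5% NP-40 at 4°C; soluble protein was the supernatant after 21,000xg for 90 min. Soluble protein was quantified by TMTpro 16plex LC-MS/MS with channel sums equalised, and reported as log2 fold change in thermal stability against DMSO controls, with values from duplicates.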

Compound in experiment [2]: CC1=C(SC2=C1C(=N[C@H](C3=NN=C(N32)C)CC(=O)N)C4=CC=C(C=C4)Cl)C
An outline of the steps: as §1

Compound in experiment [3]: CC1=C2C(=CC=C1)N=C(N(C2=O)C3=CC=CC=C3C)CN4C=NC5=C(N=CN=C54)N
An outline of the steps: as §1

Compound in experiment [4]: Cc1sc2c(c1C)C(c1ccc(Cl)cc1)=N[C@@H](CC(=O)OC(C)(C)C)c1nnc(C)n1-2
Summed up:
as §1

Compound in experiment [5]: c1ccc([C@@H]2C[C@H]2NC2CCNCC2)cc1
An outline of the steps:
as §1

UniProt Q7KZF4, sequence (Q7KZF4 whole entry, looked up): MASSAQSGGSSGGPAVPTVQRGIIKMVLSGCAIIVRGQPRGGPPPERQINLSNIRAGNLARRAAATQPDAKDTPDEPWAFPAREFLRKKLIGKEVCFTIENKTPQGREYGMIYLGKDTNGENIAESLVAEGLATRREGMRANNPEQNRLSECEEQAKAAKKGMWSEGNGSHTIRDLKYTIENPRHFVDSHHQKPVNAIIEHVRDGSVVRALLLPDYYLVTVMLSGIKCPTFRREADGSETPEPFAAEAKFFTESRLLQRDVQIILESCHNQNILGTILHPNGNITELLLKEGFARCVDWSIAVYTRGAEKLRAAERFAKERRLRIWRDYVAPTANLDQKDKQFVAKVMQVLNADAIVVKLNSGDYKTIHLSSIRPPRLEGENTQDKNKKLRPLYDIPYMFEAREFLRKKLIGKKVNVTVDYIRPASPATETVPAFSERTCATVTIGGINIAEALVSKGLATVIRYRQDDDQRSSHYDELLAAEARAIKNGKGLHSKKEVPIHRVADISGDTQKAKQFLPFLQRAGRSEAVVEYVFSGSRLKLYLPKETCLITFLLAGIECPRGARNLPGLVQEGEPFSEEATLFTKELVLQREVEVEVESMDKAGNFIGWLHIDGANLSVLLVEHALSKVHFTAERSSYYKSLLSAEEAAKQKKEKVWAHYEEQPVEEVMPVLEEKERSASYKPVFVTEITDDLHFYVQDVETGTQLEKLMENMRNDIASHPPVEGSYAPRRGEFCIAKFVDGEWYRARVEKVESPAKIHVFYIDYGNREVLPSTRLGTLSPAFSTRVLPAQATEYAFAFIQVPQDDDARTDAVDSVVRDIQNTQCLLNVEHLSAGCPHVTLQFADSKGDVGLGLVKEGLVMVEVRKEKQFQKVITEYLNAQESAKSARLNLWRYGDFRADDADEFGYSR
UniProt Q9H668, sequence (Q9H668 whole entry, looked up): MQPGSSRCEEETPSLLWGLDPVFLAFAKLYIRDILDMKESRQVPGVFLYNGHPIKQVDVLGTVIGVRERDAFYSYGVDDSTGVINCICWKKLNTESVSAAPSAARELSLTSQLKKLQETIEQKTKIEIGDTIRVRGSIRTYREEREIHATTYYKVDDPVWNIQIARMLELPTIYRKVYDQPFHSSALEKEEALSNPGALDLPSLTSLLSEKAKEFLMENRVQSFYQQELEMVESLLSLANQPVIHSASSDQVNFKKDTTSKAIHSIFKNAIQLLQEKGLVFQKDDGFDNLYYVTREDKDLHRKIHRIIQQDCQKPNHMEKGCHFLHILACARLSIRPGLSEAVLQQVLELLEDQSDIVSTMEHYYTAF
UniProt Q5T011, sequence (Q5T011 whole entry, looked up): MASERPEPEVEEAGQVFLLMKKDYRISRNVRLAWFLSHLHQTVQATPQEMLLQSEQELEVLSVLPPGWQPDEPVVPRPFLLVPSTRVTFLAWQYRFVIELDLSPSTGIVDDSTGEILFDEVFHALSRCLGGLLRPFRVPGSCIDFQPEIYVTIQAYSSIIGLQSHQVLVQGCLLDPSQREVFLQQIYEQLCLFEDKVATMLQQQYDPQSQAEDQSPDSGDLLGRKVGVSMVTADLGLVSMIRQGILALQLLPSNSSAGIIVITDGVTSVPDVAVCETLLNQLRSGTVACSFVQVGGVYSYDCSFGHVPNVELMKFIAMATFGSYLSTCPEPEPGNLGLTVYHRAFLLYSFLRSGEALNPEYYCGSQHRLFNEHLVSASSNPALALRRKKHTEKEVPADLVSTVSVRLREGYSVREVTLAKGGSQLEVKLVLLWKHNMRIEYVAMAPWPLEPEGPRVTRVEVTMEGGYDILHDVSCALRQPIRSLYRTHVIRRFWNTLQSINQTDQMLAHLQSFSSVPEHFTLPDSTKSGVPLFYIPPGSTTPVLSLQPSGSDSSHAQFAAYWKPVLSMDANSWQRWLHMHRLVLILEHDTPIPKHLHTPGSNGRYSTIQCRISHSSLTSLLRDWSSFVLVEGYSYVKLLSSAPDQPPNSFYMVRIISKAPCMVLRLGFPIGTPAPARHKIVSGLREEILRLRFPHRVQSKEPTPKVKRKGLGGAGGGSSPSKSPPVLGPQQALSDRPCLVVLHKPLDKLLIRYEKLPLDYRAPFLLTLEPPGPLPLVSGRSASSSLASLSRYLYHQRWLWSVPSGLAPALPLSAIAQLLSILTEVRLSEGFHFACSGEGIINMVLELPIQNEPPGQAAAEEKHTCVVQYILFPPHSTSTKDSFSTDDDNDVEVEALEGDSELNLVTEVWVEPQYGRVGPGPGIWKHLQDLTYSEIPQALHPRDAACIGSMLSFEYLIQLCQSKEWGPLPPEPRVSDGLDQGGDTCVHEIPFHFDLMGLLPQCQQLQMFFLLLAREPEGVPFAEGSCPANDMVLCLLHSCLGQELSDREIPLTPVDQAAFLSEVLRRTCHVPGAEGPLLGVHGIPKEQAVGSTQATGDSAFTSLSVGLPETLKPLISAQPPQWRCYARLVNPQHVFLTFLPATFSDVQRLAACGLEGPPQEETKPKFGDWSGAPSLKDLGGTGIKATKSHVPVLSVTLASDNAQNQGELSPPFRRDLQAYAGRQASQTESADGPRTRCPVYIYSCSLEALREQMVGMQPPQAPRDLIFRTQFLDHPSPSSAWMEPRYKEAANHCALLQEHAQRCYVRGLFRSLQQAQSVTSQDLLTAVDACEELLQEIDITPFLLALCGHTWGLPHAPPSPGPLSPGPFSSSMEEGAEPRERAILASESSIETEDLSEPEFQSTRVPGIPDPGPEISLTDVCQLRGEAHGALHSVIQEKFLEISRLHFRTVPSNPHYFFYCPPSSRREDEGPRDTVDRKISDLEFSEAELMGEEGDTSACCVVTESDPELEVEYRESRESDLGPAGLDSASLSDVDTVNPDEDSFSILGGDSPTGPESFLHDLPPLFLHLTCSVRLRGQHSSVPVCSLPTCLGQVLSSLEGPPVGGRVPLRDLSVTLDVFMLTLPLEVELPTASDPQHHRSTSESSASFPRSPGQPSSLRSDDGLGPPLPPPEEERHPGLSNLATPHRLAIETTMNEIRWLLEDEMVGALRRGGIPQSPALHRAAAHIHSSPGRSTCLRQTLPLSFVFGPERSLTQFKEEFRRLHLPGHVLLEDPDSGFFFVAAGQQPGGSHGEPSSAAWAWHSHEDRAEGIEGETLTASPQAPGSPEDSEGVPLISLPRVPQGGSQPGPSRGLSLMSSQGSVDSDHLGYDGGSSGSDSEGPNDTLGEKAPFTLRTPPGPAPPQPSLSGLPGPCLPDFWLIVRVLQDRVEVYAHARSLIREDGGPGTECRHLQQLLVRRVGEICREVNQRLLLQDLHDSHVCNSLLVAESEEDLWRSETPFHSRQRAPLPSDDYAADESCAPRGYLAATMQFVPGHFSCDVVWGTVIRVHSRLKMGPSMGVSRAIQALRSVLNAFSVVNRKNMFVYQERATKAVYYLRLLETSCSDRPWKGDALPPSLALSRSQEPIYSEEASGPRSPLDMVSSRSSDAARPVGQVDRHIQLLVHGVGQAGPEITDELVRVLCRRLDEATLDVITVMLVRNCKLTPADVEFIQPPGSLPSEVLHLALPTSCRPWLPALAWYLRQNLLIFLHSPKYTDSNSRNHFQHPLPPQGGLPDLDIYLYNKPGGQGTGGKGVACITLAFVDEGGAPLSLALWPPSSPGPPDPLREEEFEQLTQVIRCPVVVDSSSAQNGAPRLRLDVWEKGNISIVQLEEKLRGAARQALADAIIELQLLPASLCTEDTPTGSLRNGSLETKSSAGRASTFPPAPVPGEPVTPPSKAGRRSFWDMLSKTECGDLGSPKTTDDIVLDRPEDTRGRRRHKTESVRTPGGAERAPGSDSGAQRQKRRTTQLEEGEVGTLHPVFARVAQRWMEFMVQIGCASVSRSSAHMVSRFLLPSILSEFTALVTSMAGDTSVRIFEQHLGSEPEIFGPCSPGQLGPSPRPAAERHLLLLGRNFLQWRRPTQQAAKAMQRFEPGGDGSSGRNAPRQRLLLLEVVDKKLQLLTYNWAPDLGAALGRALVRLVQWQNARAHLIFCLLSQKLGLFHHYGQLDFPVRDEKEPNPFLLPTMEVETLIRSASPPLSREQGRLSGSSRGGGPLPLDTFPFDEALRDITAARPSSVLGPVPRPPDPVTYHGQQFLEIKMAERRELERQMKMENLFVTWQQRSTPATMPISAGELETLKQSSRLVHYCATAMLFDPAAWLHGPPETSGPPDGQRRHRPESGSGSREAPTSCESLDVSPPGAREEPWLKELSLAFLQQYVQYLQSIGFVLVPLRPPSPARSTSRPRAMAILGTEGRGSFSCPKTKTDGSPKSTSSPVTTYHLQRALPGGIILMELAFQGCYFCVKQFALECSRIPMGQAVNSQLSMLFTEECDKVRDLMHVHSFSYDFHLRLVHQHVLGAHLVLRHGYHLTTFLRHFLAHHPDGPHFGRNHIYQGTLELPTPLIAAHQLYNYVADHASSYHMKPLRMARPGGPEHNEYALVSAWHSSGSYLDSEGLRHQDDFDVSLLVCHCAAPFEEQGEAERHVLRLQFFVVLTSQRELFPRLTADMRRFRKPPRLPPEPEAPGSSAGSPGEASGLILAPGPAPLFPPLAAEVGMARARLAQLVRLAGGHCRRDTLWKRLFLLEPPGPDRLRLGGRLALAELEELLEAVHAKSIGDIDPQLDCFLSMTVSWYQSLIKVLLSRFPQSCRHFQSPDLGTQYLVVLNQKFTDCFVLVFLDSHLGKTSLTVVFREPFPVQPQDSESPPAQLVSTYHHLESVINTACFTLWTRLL
UniProt Q13309, sequence (Q13309 whole entry, looked up): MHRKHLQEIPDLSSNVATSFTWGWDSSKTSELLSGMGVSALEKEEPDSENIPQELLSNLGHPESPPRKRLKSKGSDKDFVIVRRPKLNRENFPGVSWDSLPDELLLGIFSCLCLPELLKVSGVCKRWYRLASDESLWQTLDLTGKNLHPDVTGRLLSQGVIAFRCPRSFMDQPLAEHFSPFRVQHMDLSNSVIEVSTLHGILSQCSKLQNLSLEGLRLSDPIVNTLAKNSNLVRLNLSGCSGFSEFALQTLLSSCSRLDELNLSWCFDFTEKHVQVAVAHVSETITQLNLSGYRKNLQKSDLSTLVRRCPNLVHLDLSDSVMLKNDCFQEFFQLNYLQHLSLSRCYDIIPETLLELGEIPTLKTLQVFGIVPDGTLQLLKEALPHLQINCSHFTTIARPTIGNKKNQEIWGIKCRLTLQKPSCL

For SND1 (UniProt Q7KZF4), the log2 fold change in experiment [1] is -0.008; in experiment [2] it was 0.021; in experiment [3], 0.022; in experiment [4], 0.037; in experiment [5], 0.041.
Regarding SQLE (UniProt Q14534), the log2 fold change in experiment [1] is 0.044; in experiment [2], 0.054; in experiment [3] it was -0.099; in experiment [4], 0.012; in experiment [5], 0.031.
Regarding SNRPD2 (UniProt K7EJB5), the log2 fold change in experiment [3] is 0.024; in experiment [4], -0.047.
Consider SLCO4A1 (UniProt Q96BD0), for which the log2 fold change is 0.203 in experiment [1], -0.372 in experiment [2] and -0.013 in experiment [5].
Regarding SLC35A3 isoform 2 (UniProt Q9Y2D2), the log2 fold change in experiment [3] is 0.008; in experiment [5] it was -0.57.
In the case of STK17B (UniProt O94768), the log2 fold change in experiment [4] was -0.029.
In the case of SPPL2A (UniProt Q8TCT8), the log2 fold change in experiment [1] is -0.148; in experiment [2], 0.118; in experiment [3], 0.087; in experiment [5], 0.098.
With SLC40A1 (UniProt Q9NP59), the log2 fold change in experiment [3] is 0.013; in experiment [4], -0.107; in experiment [5] it was -0.205.
With SZT2 (UniProt Q5T011), the log2 fold change in experiment [1] was -0.285; in experiment [2] it was -0.066; in experiment [4], -0.148; in experiment [5] it was 0.105.
SLC30A6 isoform 2 (UniProt Q6NXT4): the log2 fold change is 0.033 in experiment [1], -0.046 in experiment [2], 0.116 in experiment [3] and -0.059 in experiment [5].
With SMARCA4 isoform 4 (UniProt P51532), the log2 fold change in experiment [4] was -0.007; in experiment [5] it was 0.131.
Turning to SNAPC2 (UniProt Q13487), the log2 fold change was 0.107 in experiment [1], 0.302 in experiment [2], 0.101 in experiment [4] and 0.004 in experiment [5].
Turning to SKP2 (UniProt Q13309), the log2 fold change in experiment [3] is -0.015; in experiment [4], -0.003; in experiment [5], 0.001.
As to SMIM1 (UniProt B2RUZ4), the log2 fold change in experiment [1] is 0.053; in experiment [2], -0.054; in experiment [5], -0.028.
For STN1 (UniProt Q9H668), the log2 fold change in experiment [1] is -0.125; in experiment [2], 0.073; in experiment [3], -0.115; in experiment [5] it was -0.049.
With TAF11 (UniProt Q15544), the figures for the log2 fold change in experiment [3], in experiment [4] and in experiment [5] were 0, -0.16 and -0.073, respectively.
With STAU1 isoform 3 (UniProt O95793), the figures for the log2 fold change in experiment [1], in experiment [2] and in experiment [5] were 0.19, 0.043 and 0.081, respectively.
For the target SIN3B (UniProt O75182), the log2 fold change in experiment [3] was -0.129; in experiment [5], 0.052.
SLC12A6 isoform 2 (UniProt Q9UHW9): the log2 fold change in experiment [4] was -0.179.
Take SRC isoform 2 (UniProt P12931): the log2 fold change in experiment [1] is -0.052; in experiment [2], -0.412 (active); in experiment [4], -0.105; in experiment [5], 0.017.
For the target SLC41A1 (UniProt Q8IVJ1), the log2 fold change in experiment [5] is -0.016.
In the case of SNAP23 isoform 2 (UniProt O00161), the log2 fold change in experiment [3] was 0.045; in experiment [5] it was -0.038.
Turning to SHB (UniProt Q15464), the results for the log2 fold change in experiment [4] and in experiment [5] were 0.033 and 0.086, respectively.
As to SHC1 (UniProt P29353), in experiment [5], the log2 fold change is 0.201.
Take SMPD2 (UniProt O60906): the log2 fold change is -0.244 in experiment [4] and -0.05 in experiment [5].
